Most compounds without a hit are left out; they make up all but 8.2% or so of the library.
KB-3-1 cytotox: KB-3-1 parental cell cytotoxicity; 1.4% of 400,000 active; Potency, µM (doses to about 46.1 µM), most hits filed as cytotoxic; KB-3-1 viability, CellTiter-Glo ATP luminescence, 72 h; also: % is scaled to controls: 0 for no effect and ±100 for the full control effect; nearly all actives have a fitted effect of over 60% in size
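Viability of parental KB-3-1 cells, measured by CellTiter-Glo luminescence, followed a 72 h incubation at 37 °C with pinned compounds in phenol-red-free DMEM containing 10% FBS.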
KB-V1 cytotox: kills drug-selected multidrug resistant KB-V1 cells; KB-V1 MDR cells viability, CellTiter-Glo, 72 h; Potency, µM (top dose mostly 46.1 µM), hits mostly cytotoxic; 3.4% of 400,000 active; also: % is scaled to controls: 0 for no effect and ±100 for the full control effect; nearly all actives have a fitted effect of over 60% in size
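Readout: CellTiter-Glo luminescence, 10 min after addition. Cells: KB-V1 MDR subline, 72 h at 37 degrees C with compound. Analysis: corrected, normalized data fitted to concentration-effect curves.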
ELG1 DNA repair: ELG1-dependent DNA repair inhibition; HEK293T ELG1-luciferase reporter, luminescence, 16 h; DNA damage induced by 5-fluorouridine; Potency, µM (titrated, usually from 46.1 µM), without a hit: at the highest dose activity change, negative = inhibition, usual class: inhibitors; 2.3% of 330,000 active; also: % is scaled to controls: 0 for no effect and ±100 for the full control effect; nearly all actives have a fitted effect of over 55% in size
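In this reporter screen, reduction of luminescence relative to DMSO vehicle indicated activity. Compounds and 5-fluorouridine were added together to 2,000 cells per well, incubated for 16 hr at 37 °C, then developed with ONE-Glo.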
SW480 rerep: DNA re-replication induction in SW480 cells | 1.8% of 340,000 active | SW480 DNA re-replication, Hoechst DNA content imaging, 48 h | Potency, µM (top dose mostly 46.1 µM), without a hit: at the top dose re-replication activation, usual class: activators | AID 624297; also: % of control where 0% means no effect; nearly all actives have a fitted effect of over 55% in size
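Treated cells incubate 48 hr (37 C, 5% CO2), are stained 40 min with Hoechst, and nuclear fluorescence is enumerated; a rise in nuclei with high DNA signal marks re-replication.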
MCF10A rerep: inducers of DNA re-replication in MCF 10A breast cells | MCF 10A DNA re-replication, Hoechst nuclear intensity, 48 h | Potency, µM (titrated, usually from 46.1 µM), for inactives: top-dose activity, positive = re-replication, hits mostly activators | 2.9% of 350,000 active | AID 624296; also: % of control where 0% means no effect; nearly all actives have a fitted effect of over 50% in size
The depositor's hits bear a star; i = inactive; ? = inconclusive; . = no result shown; [ ] = remark or other dose. Calls follow the shape of the dose curve; as a rule, active = well fitted curve in the direction sought with a large enough effect; inconclusive = small, poorly fitted or top-dose-only effect, or another doubt; inactive = no such curve, though single readings can be large; an effect the other way counts as inactive or inconclusive. Potency is read from the fitted curve at half-maximal effect.

SMILES | KB-3-1 cytotox | KB-V1 cytotox | ELG1 DNA repair | SW480 rerep | MCF10A rerep
Cc1onc(-c2c(Cl)cccc2Cl)c1C(=O)c1c[nH]c(C(=O)NCC2CCCO2)c1 (centres undefined) | i | ? | 18µM* | -16% | 15%
Cc1ccccc1CN(c1ccc(C(=O)NCCC2=CCCCC2)cc1)S(C)(=O)=O | ? | 13µM* | -19% | 4% | 1%
O=C(c1sc2ccccc2c1Cl)N(Cc1ccco1)C1CCS(=O)(=O)C1 (centres undefined) | i | ? | -8% | -4% | 0%
CN1OC[C@@H]2CN(C(=O)C(C)(C)C)[C@H](c3ccc(-c4cccnc4)cc3)C[C@@H]21 | i | i | . | . | .
CN1CCC(OC(=O)Cc2ccc(Cl)cc2)CC1 | i | ? | 12% | 15µM* | -2%
OCCC1CN(Cc2nc(-c3ccccc3)cs2)CCN1Cc1ccc(F)cc1 (centres undefined) | ? | 9.2µM* | -14% | 10% | ?
O=S(=O)(NC(=NCc1ccccc1)c1ccc(F)cc1)c1ccc(Cl)cc1 | i | ? | 3% | -59% | 0.73µM*
Cc1cc(C)c2cc(CN(CCN3CCCC3)C(=O)Nc3ccc(F)cc3)c(=O)[nH]c2c1 | ? | i | ? | 15% | 24%
Cc1ccc(-c2nnc(-c3ccccc3)c(N3CCOCC3)n2)cc1 | ? | 5.8µM* | ? | ? | ?
Cc1ccc(NC(=O)N2CCCCCC2)cc1C | i | i | ? | -4% | 3%
Cc1ccc(CCc2nnc(SCC(=O)Nc3cc(Cl)ccc3Cl)n2-c2ccccc2)o1 | i | 15µM* | -16% | 11% | ?
CCn1cc(C(=O)NCC(OC)OC)c(=O)c2cc(S(=O)(=O)N3CCCC3)ccc21 | i | i | -16% | -5% | 0%
O=C(NCc1cc(C(F)(F)F)cc(C(F)(F)F)c1)c1cc(-c2cc(F)ccc2OCC2CCCO2)n[nH]1 (centres undefined) | i | i | . | . | .
COc1ccc(CCNC(=O)COC(=O)c2cc(S(=O)(=O)N3CCCC3)ccc2O)cc1 | i | i | 7% | -4% | 0%
COc1cc2c(cc1OC)C(NC(=O)C(F)(F)F)CNC2=O (centres undefined) | i | i | 12µM* | 1% | -4%
C(=N\Nc1nc(Nc2ccccc2)nc(Nc2ccccc2)n1)/c1cccnc1 | ? | i | 6.5µM* | -4% | ?
CC1CCN(C(=O)Cn2c(=O)n(Cc3ccc4c(c3)OCO4)c(=O)c3ccccc32)CC1 | i | ? | 0% | 14% | 5%
O=[N+]([O-])c1ccc(NN=Cc2cccc3ccccc23)nc1 | ? | i | . | 3.3µM* | ?
CC1CCN(Cc2c(C(=O)N/N=C/c3cc(Cl)ccc3O)nnn2-c2nonc2N)CC1 | 2.1µM* | ? | 2.1µM* | 5% | -18%
Cc1cc(NC(=O)c2c(-c3ccccc3Cl)noc2C)no1 | i | 13µM* | -18% | -5% | 4%
COc1ccc(OC)c(-c2cc(C3CCN(C(=O)OC(C)(C)C)CC3)[nH]n2)c1 | i | i | ? | 8% | ?
COc1ccccc1C(=O)Nc1ccccc1N1CCOCC1 | i | i | -4% | -7% | -5%
COc1ccc(C(O)c2ncc(-c3cccc(C(F)(F)F)c3)[nH]2)cc1 (centres undefined) | i | i | . | . | .
CCc1cccc2c1NC(=O)C21N2CCCC2C(C(=O)c2ccc3ccccc3c2)C12C(=O)Nc1ccccc12 (centres undefined) | 16µM* | ? | -7% | ? | 15%
CNCC(C)COc1ccccc1OCc1ccccc1 (centres undefined) | i | 21µM* | -18% | 10% | 0%
CCc1nn(CCCC(=O)NCc2ccc(OC(C)C)cc2)c(=O)c2cc3occc3n12 | 7.3µM* | ? | -16% | ? | ?
CC(=O)C1(O)C(C)CC2C3CC(F)C4(O)CC(O)CCC4(C)C3CCC21C (centres undefined) | i | i | . | -7% | 20%
CCOc1ccccc1C(=O)N1CCN(c2cccc(Cl)c2)CC1 | i | i | 1% | 0.41µM* | ?
Cc1cc(NC(=O)COc2ccccc2)n(-c2ccccc2)n1 | i | i | 16µM* | -6% | -3%
Nn1c(SCC(=O)NC2CCCC2)nnc1C(F)(F)F | i | i | . | . | .

From PubChem
